This is a sample that favours compounds with a hit; in the whole collection about 5.4% have one here.
RORg inh: ROR gamma (mouse) transcription inhibition | P51450 | Drosophila S2 Gal4-RORgamma UAS-luciferase reporter, 20 h | Potency, µM (top dose mostly 53.6 µM), for inactives: top-dose activity change, negative = inhibition, usual class: inhibitors | hit rate 5.4% among 310,000; also: potency is read from the fitted curve at half-maximal effect; % is scaled to controls: 0 for no effect and ±100 for the full control effect; nearly all actives have a fitted effect of over 60% in size
Target sequence (P51450 whole entry, looked up, the tested form may be a part): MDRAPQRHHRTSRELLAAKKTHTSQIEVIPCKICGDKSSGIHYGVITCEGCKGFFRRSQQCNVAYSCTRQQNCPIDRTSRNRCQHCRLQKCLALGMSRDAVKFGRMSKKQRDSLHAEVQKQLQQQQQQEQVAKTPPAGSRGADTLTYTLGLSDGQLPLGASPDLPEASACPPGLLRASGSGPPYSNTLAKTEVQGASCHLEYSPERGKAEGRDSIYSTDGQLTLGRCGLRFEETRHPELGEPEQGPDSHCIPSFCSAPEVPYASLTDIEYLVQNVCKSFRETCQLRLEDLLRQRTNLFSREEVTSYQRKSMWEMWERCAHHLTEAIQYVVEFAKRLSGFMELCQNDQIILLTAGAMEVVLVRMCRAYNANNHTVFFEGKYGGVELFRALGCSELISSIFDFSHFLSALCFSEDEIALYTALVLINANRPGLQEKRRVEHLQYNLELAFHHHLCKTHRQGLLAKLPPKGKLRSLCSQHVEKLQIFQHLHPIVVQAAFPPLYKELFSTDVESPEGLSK
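A Gal4/UAS one-hybrid system in insect cells: metallothionein-promoter Gal4–ROR gamma fusion plus Photinus luciferase reporter. Copper sulfate 700 uM final, 20 hr ambient incubation, luminescent detection after 10 min with reagent.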
Six1-Eya2 inh: blocks human Six1 binding to Eya2 | Q15475+O00167 | AlphaScreen GST-Six1/His-Eya2 binding, biochemical; active compounds read low | activity change, % (no concentration beside the values) | hit rate 0.56% among 360,000; in the data active = activity change below about -65%; inconclusive = mostly about -30% to -63%; also: % is scaled to controls: 0 for no effect and ±100 for the full control effect
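Homogeneous AlphaScreen proximity assay pairing GST-Six1 with His-tagged Eya2 (added as 5X mix: 250 nM and 500 nM) in 50 mM Tris pH 8.0, 300 mM NaCl, 1 mM TCEP. Glutathione donor and nickel acceptor beads; 1 h, 37 °C, dark.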
p53 reactivation: restores transcriptional activity of mutant p53; H1299 p53-A138V BP100-luciferase reporter, luminescence, 24 h; Potency, µM (doses to about 92.2 µM), without a hit: at the highest dose activity change, positive = activation, actives largely listed as activators; hit rate 0.063% among 320,000; AID 504706; also: potency is read from the fitted curve at half-maximal effect; % of control where 0% means no effect; nearly all actives have a fitted effect of over 45% in size
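H1299 (p53-null), stable ts p53-A138V + BP100-Luc; 1000 cells/well, Opti-MEM/10% FBS; cpd 4 pt, 1:5; 24 h, 37 deg C, 5% CO2; detection reagent 10 min RT; luminescence.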
CtBP-E1A inh: inhibitors of CtBP/E1A interaction; AlphaScreen GST-E1A/His-CtBP binding, 1536-well; active compounds read low; AID 651724; hit rate 0.49% among 340,000; activity change, % (concentration not given with the values); in the data active = activity change below about -65%; inconclusive = mostly about -30% to -63%; also: % is scaled to controls: 0 for no effect and ±100 for the full control effect
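GST-E1A and His-tagged CtBP (125 nM each as 5X stock) were preincubated with pin-transferred compound for 2 h at 37 °C in the dark, then glutathione donor and nickel acceptor beads were added for 1 h before AlphaScreen reading.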
VP16 counter: inhibits Gal4-VP16 luciferase reporter, ROR gamma counter-screen | Drosophila S2 Gal4-VP16 UAS-luciferase, luminescence, 20 h | Potency, µM (top dose mostly 53.6 µM), for the others: at the highest dose activity, negative = inhibition, hits mostly inhibitors | hit rate 3.5% among 310,000;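 also: Gal4-VP16 expression switched on by copper sulfate through the metallothionein promoter; potency is read from the fitted curve at half-maximal effect; % is scaled to controls: 0 for no effect and ±100 for the full control effect; nearly all actives have a fitted effect of over 50% in size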
* hit, by the source's call; ? = inconclusive; / = no result given; [ ] = dose if it differs, or a comment. Unless noted, calls follow the shape of the dose curve; as a rule, active = well fitted curve in the direction sought with a large enough effect; inconclusive = small, poorly fitted or top-dose-only effect, or another doubt; inactive = no such curve, though single readings can be large; an effect the other way counts as inactive or inconclusive.

SMILES	RORg inh	Six1-Eya2 inh	p53 reactivation	CtBP-E1A inh	VP16 counter
O=C(CSc1ccccc1)Nc1nc2ccccc2[nH]1	13µM*	-16	?	1	?
CCN(CC)NC(=S)Nc1ccccc1	3.2µM*	-1	-4%	3	?
Cc1cc(C)cc(NC(=O)CCN2CCCC2)c1	15%	-6	-2%	/	3%
O=[N+]([O-])c1ccc(C=Nc2ccccc2)cc1	/	-12	/	-10	/
Cc1cc(NS(=O)(=O)c2ccc(NC(=O)c3cnc(Cl)c(Cl)c3)cc2)nc(C)n1	/	-91*	-1%	/	/
Cc1cc2nc3n(c2cc1C)CCCN3	1.6µM*	1	/	/	-10%
O=C(CCCOc1cccc(Br)c1)NC1CCC(O)CC1 (configuration not stated)	-6%	0	1%	10	6%
COc1cccc2c1OC(=O)CC2c1ccc(C)cc1 (configuration not stated)	40%[96.6 µM]	/	/	/	3%[96.6 µM]
COc1ccc(N(CC(=O)NC2CC2)S(=O)(=O)c2ccccc2)cc1	-4%	10	1%	21	-10%
CCOC(=O)c1c(C)[nH]c(C)c1S(=O)(=O)NCC(=O)Nc1ccccn1	-3%	19	15%	/	-2%
CCN(CC)CCCN=Cc1c(-c2ccccc2)[nH]n(-c2nc3ccccc3s2)c1=O	?	7	?	0	-7%
COC(=O)/C(=N\Nc1ccc(Cl)cc1)Sc1nnc(-c2ccc(OC)cc2)n1C	5.6µM*	-24	-3%	-20	?
Cc1ccc(C(=O)NC(=S)NCc2cccnc2)cc1C	13µM*	6	3%	-14	?
Cc1cccc(CN2CCCC(C(=O)c3ccc4c5c(cccc35)CC4)C2)n1 (configuration not stated)	4µM*	-14	-6%	-12	13µM*
CC1CC2=C(NC(=S)NC2c2ccccc2F)/C(=C/c2ccccc2F)C1 (configuration not stated)	2.8µM*	-11	?	-25	6.3µM*
Cc1ccccc1-c1nc2c3ccccc3nc(=S)n2[nH]1	0.28µM*	6	5%	-2	1µM*
N#CCSc1nc2ccccc2c(=O)n1CC1CCCC1	-11%	7	-5%	/	-12%
Cc1ccc2c(CC(=O)N3CCN(c4ccccc4)CC3)coc2c1	?	-1	-2%	-1	-7%
CCCCOc1cccc(C(=O)Nc2ccc(NC(=O)c3cccs3)cc2)c1	?	32	2%	3	0.1µM*
COCCNC(=S)NC(=O)CC12CC3CC(CC(C3)C1)C2	2.5µM*	7	5%	-10	?
Cc1ccc(NC(=O)CSCC(=O)Nc2nnc(C)s2)cc1	/	3	-2%	5	/
CSCCC(NS(=O)(=O)c1ccccc1F)C(=O)Nc1ccncc1 (configuration not stated)	/	3	-1%	1	/
Cc1cc(C(=O)CN2C(=O)c3ccccc3S2(=O)=O)c(C)n1CC1CCCO1 (configuration not stated)	2.2µM*	-1	-60%	-1	8.9µM*
O=C(Nc1nc2c(F)cc(F)cc2s1)c1ccccn1	0.22µM*	10	3%	?	2µM*
Cc1cc2nc(CCN(Cc3cccnc3)C(=S)Nc3ccccc3)[nH]c2cc1C	14µM*	-10	-6%	9	-28%
SMILES	RORg inh	Six1-Eya2 inh	p53 reactivation	CtBP-E1A inh	VP16 counter
COc1cc(/C=N\NC(=O)CC#N)ccc1OC/C=C/c1ccccc1	-128%	?	2%	?	?
Cn1nc(NC(=O)CC23CC4CC(CC(C4)C2)C3)c2c(F)cccc21	-9%	10	0%	0	5%
COc1ccccc1NCC(=O)N/N=C/c1cccnc1	16%	0	0%	3	-9%
COc1ccc(Cl)cc1NC(=O)C/C(C)=N/NC(=O)c1ccccc1Cl	20%[1.91 µM]	0	-3%	4	13µM*
COc1ccc(NC(=O)COC(=O)C(CC(C)C)N2C(=O)C3CC=CCC3C2=O)cc1Cl (configuration not stated)	-3%	9	-5%	1	22µM*
Cc1ccc(S(=O)(=O)N2CCCC2CNC(=O)C(=O)NCc2ccccn2)cc1 (configuration not stated)	/	-18	-7%	-22	/
O=C(Cc1c(F)cccc1Cl)OCC(=O)N1CCN(c2ccccc2)CC1	/	2	9%	/	/
